Screening data deposited in PubChem by National Center for Advancing Translational Sciences (NCATS).
Sampled rows, rich in hits. Any-hit rate of the full collection: about 19%.
TDP1 cell CPT: growth inhibition of DT40 Tdp1-/-;hTDP1 cells with camptothecin (screen for TDP1 inhibitors); chicken DT40 Tdp1-/-;hTDP1 cells + 20 nM CPT, ATP luminescence, 48 h; Potency, µM (highest dose often 46.2 µM), inactives show at the top dose activity change, negative = growth inhibition, usual class: inhibitors; AID 686979; 420,000 compounds, 12% hits; also: potency is read from the fitted curve at half-maximal effect; nearly all actives have a fitted effect of over 55% in size
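Chicken DT40 Tdp1-/- cells complemented with human TDP1, 400 cells/well, exposed to compounds plus 20 nM camptothecin for at least 48 h at 37 C; viability read as ATP content by CellTiter-Glo luminescence.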
HT1080 IDH1KD tx: kills HT-1080 cells with IDH1 knockdown; HT-1080 IDH1 knockdown viability, ATP luminescence, 48 h; AID 686971; Potency, µM (highest dose often 46.1 µM), for the others: at the top dose activity, negative = toxicity, hits mostly cytotoxic; 360,000 compounds, 2% hits;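 also: potency is read from the fitted curve at half-maximal effect; 0% = DMSO wells and -100% = cell-free medium wells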
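Viability of IDH1-knockdown HT-1080 fibrosarcoma cells was assessed by CellTiter-Glo after 48 h at 37 °C with titrated compound; concentration-effect curves were classified by fit quality and response size.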
IL1B secr inh: inhibitors of inflammasome signaling (IL-1 beta secretion) | THP-1 LPS/ATP IL-1B secretion, AlphaLISA, 16 h; stronger effect = lower value | activity change, % at 57.5 µM | 360,000 compounds, 4.7% hits | AID 743279; in the data active = activity change below about -50%; inconclusive = mostly about -30% to -49%
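Secreted IL-1B measured by AlphaLISA bead assay after 16 h compound exposure of THP-1 cells; compounds (final up to 57.5 uM) added 1 h before LPS (250 ng/mL) and ATP (1.25 mM) stimulation; lower signal means less secretion.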
TDP1 cell noCPT: qHTS for Inhibitors of human tyrosyl-DNA phosphodiesterase 1 (TDP1): qHTS in cells in absence of CPT. DT40 Tdp1-/- hTDP1 cells, no CPT, ATP luminescence, 48 h. Potency, µM (series often up to 46.2 µM), without a hit: at the top dose activity change, negative = growth inhibition, usual class: inhibitors. 420,000 compounds, 15% hits; also: potency is read from the fitted curve at half-maximal effect; nearly all actives have a fitted effect of over 55% in size
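Chicken DT40 Tdp1-/- cells stably complemented with human TDP1 were seeded at 400 cells/well with DMSO in place of 20 nM camptothecin. After compound pinning, cells grew at least 48 hr at 37 °C; viability read by CellTiter-Glo luminescence.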
HT1080NT lethal: kills 2HG-producing HT-1080-NT fibrosarcoma cells; HT-1080-NT fibrosarcoma viability, CellTiter-Glo ATP luminescence, 48 h; Potency, µM (top dose mostly 46.1 µM), inactives show top-dose activity, negative = less viability, actives largely listed as cytotoxic; 360,000 compounds, 1.6% hits; AID 686970;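 also: NT is the 2HG producing partner of a matched IDH1 knockdown line; potency is read from the fitted curve at half-maximal effect; 0% = DMSO-treated cells and -100% = media-only wells without cells; nearly all actives have a fitted effect of over 55% in size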
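Viability of the 2HG-overproducing fibrosarcoma line after 48 hours of compound exposure at 37 degrees C was determined by luminescence with CellTiter-Glo, and concentration-effect curves were then fitted and categorized.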
Numbers without * were called inactive; u = inconclusive; x = not tested or not shown; [ ] = remark or other dose. Unless noted, calls follow the shape of the dose curve; as a rule, active = well fitted curve in the direction sought with a large enough effect; inconclusive = small, poorly fitted or top-dose-only effect, or another doubt; inactive = no such curve, though single readings can be large; an effect the other way counts as inactive or inconclusive. Unless noted, % is scaled to controls: 0 for no effect and ±100 for the full control effect.

SMILES	TDP1 cell CPT	HT1080 IDH1KD tx	IL1B secr inh	TDP1 cell noCPT	HT1080NT lethal
CN(C)C(CNC(C(=O)Nc1ccc([N+](=O)[O-])cc1Br)c1ccccc1)c1ccccc1 (stereo not given)	u	23µM*	-73*	u	23µM*
Cc1ccc2c(CN3CCN(CCO)CC3)cc(=O)oc2c1	-11%	5%	8	2%	6%
c1ccc(-c2noc(CN3CCN(c4cnccn4)CC3)n2)cc1	u	1%	52	u	2%
CCC(c1nc2ccccc2[nH]1)n1c(=O)c(-c2ccco2)nc2ccccc21 (stereo not given)	21µM*	-1%	-66*	18µM*	6%
COc1ccc(C2CC(C)(c3ccc(OC)cc3)Nc3ccccc3N2)cc1 (stereo not given)	u	u	-11	15µM*	u
Cc1cc(OCC(=O)N2CCc3ccccc3C2)c(C)cc1Br	u	-17%	-55*	16µM*	-27%
CC1CC(C)(C)CC2(C1)NC(=O)N(CC(=O)N1CCN(Cc3ccc(C#N)cc3)CC1)C2=O (stereo not given)	8.2µM*	u	0	5.2µM*	u
CCCc1cc2nnc(SCC(=O)N(C)C3CCCCC3)n2c(N)n1	1%	19%	-7	-12%	14%
Cc1ccc(C(=O)NC2(C(F)(F)F)NC(=O)N(c3ccc(Cl)cc3)C2=O)cc1 (stereo not given)	-25%	-25%	-61*	-28%	-18%
CCN1C[C@@H]2[C@@H]3C(=O)N(C)C(=O)[C@@H]3[C@](C)(C1=O)N2C(=O)c1ccc(Cl)c(Cl)c1	-12%	14%	7	-8%	5%
Cc1ccc(S(=O)(=O)SC/C=C/CSS(=O)(=O)c2ccc(C)cc2)cc1	u	4%	19	15µM*	u
CCCCc1c(-c2ccc(F)cc2F)ncn1CCc1ccccc1OC	23µM*	u	-71*	26µM*	u
COc1ccc(C(=O)CC(=O)C(=O)Nc2ccc(C)c(Cl)c2)cc1	u	5%	-20	16µM*	-9%
Cc1cccc(-n2c(C)n[nH]c2=S)c1C	-1%	2%	0	-6%	9%
CC(C)COC(=O)N1C[C@H](O)C[C@H]1C(=O)Nc1ccc(Cl)cc1	2%	5%	12	0%	0%
CCN1C(=O)[C@H]2[C@@H](c3ccc(-c4ccc(OC)cc4)cc3)N3CCCC[C@@]3(C(=O)OC)[C@H]2C1=O	u	9%	u	16µM*	2%
COc1cccc(CN2CCN(C(=O)c3ccc(-c4ccccc4)cc3)CC2)c1OC	u	-11%	-17	-3%	0%
Cc1ccc(S(=O)(=O)CCC(=O)OC(C)C(=O)N2CCc3ccccc32)cc1 (stereo not given)	-5%	0%	8	-18%	1%
CCNc1ncc2ncc(=O)n(C[C@H]3CCCO3)c2n1	12µM*	x	x	21µM*	x
CC(NC(=O)CSc1nc(-c2cccc(Cl)c2)nc2cc(=O)[nH]n12)c1nc2ccccc2n1C (stereo not given)	-10%	x	x	-15%	x
NC(=O)c1c(/N=C/c2cccs2)sc2c1CCCC2	3.7µM*	1%	0	3.7µM*	9%
Cc1cccc(NC(=O)CSc2nc3c(oc4ccccc43)c(=O)n2-c2ccccc2)c1C	u	x	x	21µM*	x
CCOc1ccc(-c2cnc3n2CCCCC3)cc1	u	14%	-18	-25%	16%
O=C(Nc1cc(S(=O)(=O)N2CCOCC2)ccc1N1CCOCC1)c1cc2c(s1)CCC2	-1%	-3%	-57*	23µM*	-4%
CC(C)(C)C(=O)Nc1cccc(C(=O)OCc2cc(=O)n3nc(C4CC4)sc3n2)c1	u	x	x	18µM*	x
SMILES	TDP1 cell CPT	HT1080 IDH1KD tx	IL1B secr inh	TDP1 cell noCPT	HT1080NT lethal
OC(c1ccccc1)(c1ccccc1)c1nccc2ccccc12	-28%	14%	-55*	u	3%
CC(C)Cn1c(N)c(C(=O)CSc2ncnc3sc4c(c23)CCCC4)c(=O)n(C)c1=O	4%	4%	34	-4%	2%
O=C(CNC(=O)Cc1ccccc1)N=Nc1c(O)n(Cc2ccc3c(c2)OCO3)c2ccccc12	u	-11%	u	-9%	-10%
CC(C)NC(=O)N(C)C[C@H]1Oc2cc(C#Cc3ccc(F)cc3)ccc2S(=O)(=O)N([C@H](C)CO)C[C@H]1C	23µM*	-11%	-11	u	-4%
CC(C)CN1CCC(=O)N(CCSc2ccc(Br)cc2)CC1	21µM*	0%	6	u	-2%
CCN(CCS(=O)(=O)c1ccc(Br)cc1)Cc1nc2ccccc2c(=O)[nH]1	-17%	-7%	-52*	u	-8%
Cc1ccc(CNC(=O)C2CCC(=O)N(CCCN3CCOCC3)C2)cc1 (stereo not given)	-12%	0%	6	2%	-5%
CCc1nc2ccc(C(=O)NCCOc3ccc(OC)cc3)cn2c1N(CCC(C)C)CCN(C)C	-89%	21µM*	-64*	-78%	u
COc1ccc(NC(=O)c2cc3c(=O)n(Cc4cccs4)ccc3nc2C)c(OC)c1	16µM*	x	x	u	x
CC(=O)NNC(=O)c1[nH]c2ccc(Br)cc2c1-c1ccccc1	-19%	u	12	-1%	u
COc1ccc(-c2nc3nc(C)cc(C)n3n2)cc1	-1%	11%	14	u	17%
Cc1ccccc1S(=O)(=O)N1C[C@H]2[C@H]3C(=O)N(c4ccccc4)C(=O)[C@H]3CC(=O)[C@H]2[C@@H]1c1ccc(Cl)cc1	-5%	30%	7	0%	9%
COC(=O)c1ccc(CN2[C@H](C(=O)OC)C[C@@]3(O)[C@@H](O)[C@@H](O)[C@@H](O)C[C@@H]23)cc1	u	14%	7	1%	14%
Cc1cc(C)c(S(=O)(=O)NCCCn2ccnc2)cc1C	-9%	0%	17	-15%	0%
CN1C(=O)C(Cc2cnc[nH]2)NC1=S (stereo not given)	21%	5%	1	-14%	-13%
O=C(NN=Cc1ccc2c(c1)OCO2)C1CC1	3%	23%	-12	-3%	3%
COc1ccc(C(=O)NCC(c2cccnc2)N2CCN(c3ccc(F)cc3)CC2)cc1OC (stereo not given)	u	-7%	-9	u	10%
N#CCc1ccc(NS(=O)(=O)c2ccc(N3CCCC3=O)cc2)cc1	13µM*	-9%	62	u	-8%
O=C(Nc1ccc(F)cc1)C1CCN(c2ncnc3c2nc2n3CCCCC2)CC1	u	2%	-1	18µM*	0%
CCC(CC)C(=O)c1c[nH]c(C(=O)NCc2ccccn2)c1	6%	1%	-59*	-16%	-1%
CC(=O)N1CCC2(CCCN(c3ccc(-c4ccccc4)cc3)C2)CC1	u	x	x	16µM*	x
CN(C)c1ccc(CNC(=O)c2ccc(Cn3c(=O)c4cccn4c4cccnc43)cc2)cc1	u	x	x	0.21µM*	x
CCN(CC)S(=O)(=O)c1ccc(N2CCOCC2)c(NC(=O)CCC2CCCCC2)c1	21µM*	0%	-13	u	3%
